# Source: PubChem BioAssay AID504895 (National Center for Advancing Translational Sciences (NCATS), 2011)
# Records with an inconclusive call do not appear. A call without a number means that no potency is given here. Activity calls are given as the source filed them. Calls follow the shape of the dose curve; as a rule, active = well fitted curve in the direction sought with a large enough effect; inconclusive = small, poorly fitted or top-dose-only effect, or another doubt; inactive = no such curve, though single readings can be large or run the other way.
# Molecular target: Protein phosphatase EYA2 (Homo sapiens) (UniProt O00167)
# Sequence (O00167 whole entry, looked up): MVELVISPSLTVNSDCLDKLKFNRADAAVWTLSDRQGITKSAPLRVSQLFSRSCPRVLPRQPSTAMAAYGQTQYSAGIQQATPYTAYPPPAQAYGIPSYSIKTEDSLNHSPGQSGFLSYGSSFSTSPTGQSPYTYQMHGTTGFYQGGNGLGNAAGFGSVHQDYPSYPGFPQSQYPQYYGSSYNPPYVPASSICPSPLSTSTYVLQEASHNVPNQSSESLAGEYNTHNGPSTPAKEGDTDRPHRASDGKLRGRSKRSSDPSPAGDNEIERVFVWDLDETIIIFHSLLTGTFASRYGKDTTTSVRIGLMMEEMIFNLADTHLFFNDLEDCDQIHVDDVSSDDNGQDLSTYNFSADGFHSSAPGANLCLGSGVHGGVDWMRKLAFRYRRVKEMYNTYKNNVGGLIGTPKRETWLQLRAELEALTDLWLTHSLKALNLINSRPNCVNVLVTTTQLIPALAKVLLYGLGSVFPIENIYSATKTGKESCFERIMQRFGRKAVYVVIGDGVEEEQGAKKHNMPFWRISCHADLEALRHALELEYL
# Assay: Inhibitors of Eya2ED: Hit Confirmation in Primary Screen
# Details: Recombinant Eya2ED, OMFP fluorescence phosphatase assay; series mostly up to 76.9 µM
# Source text: The Eya proteins (Eya1-4) were originally identified as essential co-activators of the Six1 transcription factor. […] Knockdown of Six1 decreases cancer cell proliferation and metastases in several different cancer models. […] A fluorescence-based HTS assay has been perfomed against the Molecular Libraries Small Molecule Repository (MLSMR) and has the AID 488837 in this database. After completion of the primary screen, hits were re-ordered and tested again in the primary screen in a 12 point titration. NIH Chemical Genomics Center [NCGC] NIH Molecular Libraries Probe Centers Network [MLPCN] MLPCN Grant: DA030559-01 Assay Submitter (PI): Rui Zhao, University of Colorado, Denver
# The Eya2 enzyme was kindly provided by the laboratory of Dr. Rui Zhao. The 3-O-methyl-fluorescein phosphate (OMFP) substrate and all buffer reagents were purchased from Sigma Aldrich. qHTS Assay Setup: 1. Buffer- 50 mM HEPES pH 7.5, 50 mM NaCl, 5 uM MgCl2, 0.05% BSA, 1 mM DTT. 2. OMFP Stock- 10 mM solution prepared in 100% DMSO and stored in single use aliquots at -20C. Assay Procedure- 1. Dispense 1.5 ul per well of Eya2 at 0.2 uM in black medium binding 1536 well Greiner plate 2. Transfer 23 nl of compound and control compound (EGTA) to plate 3. Incubate at ambient for 10 minutes 4. Dispense 1.5 ul per well of OMFP at 50 uM 5. Incubate at ambient for 10 minutes 6. Read on ViewLux using Excitation = 485 nm, Emission = 525 nm
row,Structure (SMILES),Potency
1,CCOc1cc(C)c(Cl)cc1S(=O)(=O)NCc1ccco1,inactive
2,CCCOc1ccc(S(=O)(=O)N2CCN(C)CC2)c2ccccc12,inactive
3,CCOC(=O)C1CCCN(Cc2cc(Br)c(OC)cc2OC)C1 (stereo not given),inactive
4,Cc1cccn2c(=O)nc(SCC(=O)NCc3ccc(F)cc3)nc12,inactive
5,COc1ccc(CCN=C(C)C2=C(O)C(c3ccccc3)OC2=O)cc1OC (stereo not given),inactive
6,COc1ccc(NS(=O)(=O)c2cc([N+](=O)[O-])ccc2NN=Cc2ccccc2OCC(=O)O)cc1,inactive
7,COc1ccccc1N1C(=O)C2C3C=CC(C3)C2C1=O (stereo not given),inactive
8,CCOc1ccc(NC(=O)COC(=O)CN2CCCCCC2=O)cc1,inactive
9,CCOC(=O)c1[nH]c(C)c(C(=O)OCC(=O)Nc2sc3c(c2C#N)CCCCC3)c1C,inactive
10,O=C(COc1cccc(C(F)(F)F)c1)NCC(c1ccco1)N1CCCC1 (stereo not given),inactive
11,C#CCOCCOCCOCCNc1nc(N2CCN(C(=O)CCCCCCCCCCNC(=O)[C@H](CCCCN)n3cc(C)nn3)CC2)nc(N2CCN(C(=O)CCCCCCCCCCNC(=O)[C@H](CCCN=C(N)N)n3cc(C[C@@H](C)CC)nn3)CC2)n1,18.4 µM (active)
12,O=C(COC(=O)c1cc(Cl)ccc1Cl)NC1CCCC1,inactive
13,O=C(CCCC(=O)N(CC(=O)NC1CCCCC1)c1ccccc1F)Nc1ccccn1,inactive
14,Cc1nn(C)c(C)c1NC(=O)Nc1ccc(Cl)c(Cl)c1,inactive
15,COc1ccc(CC(=O)Nc2cccnc2)cc1,inactive
16,Cc1ccc(NC(=O)c2sc(N)nc2-c2ccc([N+](=O)[O-])cc2)cc1C,inactive
17,Cn1cccc1C(=O)Nc1ccc(Cl)c(S(=O)(=O)N2CCCCC2)c1,inactive
18,COc1ccccc1OCCCCOc1ccccc1F,inactive
19,COC(=O)C(NNc1ccccc1)(NC(=O)c1cccc(F)c1)C(F)(F)F (stereo not given),inactive
20,COc1ccc(CCc2nc(C)ccc2O)cc1,inactive

row,Structure (SMILES),Potency
1,O=C(NC(=S)Nc1ccccc1N1CCCCC1)c1ccc(F)cc1Cl,inactive
2,O=C(COC(=O)c1cc(S(=O)(=O)N2CCCC2)ccc1O)Nc1ccccc1Br,inactive
3,O=C(Cc1ccccc1F)NC1CCCN(Cc2ccc(Cl)cc2)C1 (stereo not given),inactive
4,COc1c(O)ccc(/C=N\NC(=O)c2ccc3c(c2)OCO3)c1[N+](=O)[O-],inactive
5,O=C(NCc1ccccn1)C1CCCN(Cc2cnn(-c3ccccc3)c2-n2cccc2)C1 (stereo not given),inactive
6,Cc1cc(C)n(C(=O)COc2ccccc2[N+](=O)[O-])n1,inactive
7,COc1ccc(-c2nnn(-c3cc(Cl)cc(Cl)c3)c2N)cc1,inactive
8,Cc1ccc(OCC(=O)N2c3ccccc3NC(=O)C2(C)C)c([N+](=O)[O-])n1,inactive
9,O=C(NC1CCN(Cc2ccccc2)CC1)c1cccc(S(=O)(=O)Nc2ccc(SC(F)F)cc2)c1,inactive
10,O=C(N/N=C\c1ccc(Sc2ccccn2)o1)c1cccc(Br)c1,1.84 µM (active)
11,Cn1c(=O)c(C(=O)Nc2ncccc2O)c(O)c2ccccc21,inactive
12,CCCc1nnc(SCc2ccc(C(=O)OC)o2)n1N,inactive
13,CCOC(=O)CN(C(=O)CN1CCC(n2nnc3cc(C)ccc32)CC1)c1ccccc1,inactive
14,CC(=O)c1ccc(NC(=O)C2(c3ccccc3)CC2(Cl)Cl)cc1 (stereo not given),inactive
15,CCCC(=O)Nc1cccc(NC(=O)c2ccc3c(c2)OCCO3)c1,inactive
16,O=C(COC(=O)c1ccccc1Nc1cccc(C(F)(F)F)c1)NCc1ccco1,inactive
17,O=C(NN=C1CCCC1)c1[nH]c2ccc(Br)cc2c1-c1ccccc1,inactive
18,O=C(N/N=C/c1ccc(Sc2nc3ccccc3[nH]2)o1)c1ccncc1,inactive
19,Cc1cc(/C=C2\SC(=S)NC2=O)cc(C)c1O,inactive
20,Cc1ccc2occ(/C=N/NC(=O)[C@@H](N)Cc3ccccc3)c(=O)c2c1,inactive
